# Screening data as filed in PubChem.
# LYPLA2 inh = blocks human lysophospholipase 2, a PME1 counter-screen. AID 2177. inhibition, % at 5.9 µM. recombinant LYPLA2, FP-Rh probe fluorescence polarization. hit rate 0.38% among 320,000. O95372;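 active = inhibition above the screen-wide mean plus 3 SD, limit set per campaign, cut at about 26% in these data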
# PAFAH1B2 FP inh = inhibitors of human PAFAH1B2; hit rate 1.2% among 340,000; inhibition, % at 3.39 µM; P68402; recombinant PAFAH1B2, FP-rhodamine activity probe, fluorescence polarization;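 active = inhibition above the mean of all tested compounds plus 3 SD, cut at about 24% in these data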
# LYPLA1 counter = LYPLA1 (human) inhibition in PME1 counter-screen. AID 2174. hit rate 0.16% among 320,000. inhibition, % at 5.9 µM. recombinant LYPLA1, FP-Rh probe fluorescence polarization;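 active = inhibition above the mean of all tested compounds plus 3 SD, set per campaign, cut at about 14% in these data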;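 also: inhibitors block serine hydrolase probe labeling of LYPLA1 so polarization falls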
# Target sequence (O75608 whole entry, looked up): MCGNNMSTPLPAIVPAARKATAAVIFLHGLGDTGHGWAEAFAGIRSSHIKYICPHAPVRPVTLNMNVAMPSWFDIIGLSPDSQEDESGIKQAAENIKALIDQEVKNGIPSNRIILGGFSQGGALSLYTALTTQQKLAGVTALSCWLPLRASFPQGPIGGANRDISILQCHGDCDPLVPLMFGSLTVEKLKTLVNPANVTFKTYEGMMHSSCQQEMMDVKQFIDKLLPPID
# PAFAH2 FP inh = PAFAH2 (human) inhibition; recombinant PAFAH2, FP-rhodamine activity probe, fluorescence polarization; inhibition, % at 3.39 µM; hit rate 0.99% among 340,000; AID 492956;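 active = inhibition above the mean over all tested compounds plus 3 SD, cut at about 30% in these data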;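 also: inhibitors block probe labeling of enzyme so polarization drops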
# pPAFAH inh = inhibitors of human plasma PAF acetylhydrolase (pPAFAH); Q13093; recombinant pPAFAH, FP-rhodamine probe fluorescence polarization; inhibition, % at 3.39 µM; hit rate 1.5% among 330,000; AID 463082;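 active = inhibition above the mean inhibition across the screen plus 3 SD, cut at about 25% in these data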;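 also: inhibitors block binding of the rhodamine activity-based probe so polarization drops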
# PAFAH1B3 inh = blocks human PAF acetylhydrolase 1B catalytic subunit 3; Q15102; recombinant PAFAH1B3, FP-rhodamine probe, fluorescence polarization; inhibition, % at 3.39 µM; hit rate 0.28% among 340,000;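 active = inhibition above the screen-wide average of all tested compounds plus 3 SD, cut at about 25% in these data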
# Hits are given with their value; 0 = inactive; - = not tested or not shown. The list is not random: actives were taken first. Their share in the collection is about 2.9%.
SMILES,LYPLA2 inh,PAFAH1B2 FP inh,LYPLA1 counter,PAFAH2 FP inh,pPAFAH inh,PAFAH1B3 inh
O=C(C1=C[C@@H](c2coc3ccccc3c2=O)C[C@@H](OCc2ccc(CO)cc2)O1)N1CCN(Cc2ccccc2)CC1,0,0,0,0,0,0
Cc1csc(NC(=O)c2ccco2)c1C(=O)c1ccccc1,0,0,0,0,26,0
Cc1cc(/C=N/n2c(COc3ccccc3)nc3ccccc3c2=O)c(O)c([N+](=O)[O-])c1,0,0,0,0,30.6,0
Cn1c(SCC(=O)Nc2cccc(S(=O)(=O)N3CCOCC3)c2)nnc1-c1ccncc1,0,0,0,0,0,0
O=C(CSc1ccccc1)NCCc1ccc(F)cc1,0,27,0,0,0,0
O=c1[nH]c2cc(Cl)ccc2c(O)c1-c1cccc(Oc2ccccc2)c1,0,31.6,0,0,0,0
CCNC(=S)NNC(=O)c1cc(-c2cccc(C)c2)nc2ccccc12,0,32,0,0,0,0
Cn1c(N)c(C(=O)CSc2nnc(C3CC3)n2-c2ccccc2)c(=O)[nH]c1=O,-,0,-,0,0,0
Cc1ccc(NS(=O)(=O)c2ccc3c(c2)CCC(=O)N3)cc1C,0,0,0,0,0,0
O=C(Nc1cc(S(=O)(=O)N2CCOCC2)ccc1N1CCCCC1)c1cc(-c2ccccn2)nc2ccccc12,0,0,0,0,0,0
Cc1cc(O)c(C(=O)/C=C/c2ccc(C(C)C)cc2)c(=O)o1,-,27.7,-,0,-,0
Oc1c(Cl)cc(Cl)cc1Sc1cc(Cl)cc(Cl)c1O,0,-,0,-,77,-
O=C(c1ccc(Oc2ccccc2)cc1)c1nc2c(n1O)CCCC2,0,0,0,0,31,0
O=C(NCCN1CCOCC1)C1CCC(=O)N1Cc1ccccc1Cl (stereo unspecified),0,0,0,0,0,0
CC(C(=O)O)N1C(=O)C2C3CC(C2C1=O)C1C(c2ccccc2)c2sc(=O)[nH]c2SC31 (stereo unspecified),0,55.3,0,0,0,0
COc1ccc(CNC(=O)CCCC(=O)Nc2cccc(Br)c2)cc1,0,0,0,0,0,0
O=C(O)c1ccc(-n2cccc2/C=C2/SC(=O)N(CC(=O)N3CCCC3)C2=O)cc1,0,0,0,38,34,0
O=C(O)c1[nH]c2ccccc2c1C(c1cc(Cl)cc([N+](=O)[O-])c1O)c1c(C(=O)O)[nH]c2ccccc12,0,61.6,0,0,0,0
O=C(CCCN1C(=O)/C(=C\c2ccccc2)SC1=S)Nc1ccc(O)cc1C(=O)O,0,63.6,0,0,0,0
CCOC(=O)c1c2c(n(-c3ccc(OC)cc3)c1C)C(=O)C(=O)c1ccccc1-2,-,30.5,-,55.8,-,76.5
CC(=O)N1CCC(C(=O)Nc2ccc(S(=O)(=O)N3CCC(C)CC3)cc2)CC1,0,28.7,0,0,0,0
CNC(=O)COC(=O)c1cc(-c2ccco2)nc2ccccc12,0,0,0,0,24.8,0
Cc1ccc2[nH]c(C(=O)O)c(NC(=O)[C@@H]3C[C@@H]3c3ccccc3)c2c1,0,31,0,0,0,0
CC(=O)N1CCSc2ccc(S(=O)(=O)Nc3ccc(C)cc3)cc21,0,0,0,0,24.9,0
CCOC(=O)C1=C(CP(=O)(c2ccccc2)c2ccccc2)NC(=O)NC1c1ccc(OC)cc1 (stereo unspecified),0,0,0,0,0,0
SMILES,LYPLA2 inh,PAFAH1B2 FP inh,LYPLA1 counter,PAFAH2 FP inh,pPAFAH inh,PAFAH1B3 inh
CC(NC(=O)OCc1ccccc1)c1ccccc1 (stereo unspecified),0,0,0,0,0,0
CNC(=O)/C(C#N)=C/c1cccc(Oc2ccccc2)c1,0,0,0,0,0,0
CCCCc1ccc(S(=O)(=O)NCCCN2CCCC2=O)cc1,0,0,0,0,27.9,0
COC(=O)c1ccc(CSc2nc3ccccc3c(=O)n2CC(C)C)o1,0,0,0,0,0,0
CC(C)CCNC(=S)Nc1ccc2nc3n(c(=O)c2c1)CCCCC3,0,0,0,0,0,0
CC(=O)c1sc(NC(=O)C2(F)C(F)(F)C(F)(F)C(F)(F)C(F)(F)C2(F)F)nc1C,0,38.9,0,0,0,0
Cc1cc(NC(=O)CCS(=O)(=O)c2nc(-c3ccccc3)cc(C(F)(F)F)n2)no1,0,0,0,0,0,0
